# High-throughput results (PubChem)
# A selection: hits, their analogues and other compounds. The true share with any hit is near 6.1%.
# HepG2 viability: kills HepG2 cells in TGF-b inhibitor counter-screen; 0.76% of 410,000 active; HepG2 CAGA-GFP viability, ATP luminescence, 18 h; Potency, µM (doses to about 46.1 µM), inactives show at the top dose activity change, negative = cytotoxicity, most hits filed as cytotoxic
#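 HepG2 CAGA-GFP cells (1000/well, DMEM with 1% FBS) received compound, then TGF-beta at 500 pg/mL final, and were incubated 18 hours at 37 degrees C. Viability was read by CellTiter-Glo luminescence. Media-only wells were set as complete cell-killing and DMSO as no toxicity.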
# RORg inh: ROR gamma (mouse) transcription inhibition. 5.4% of 310,000 active. Potency, µM (highest dose often 53.6 µM), inactives show at the highest dose activity change, negative = inhibition, usual class: inhibitors. P51450. AID 2551. Drosophila S2 Gal4-RORgamma UAS-luciferase reporter, 20 h; note: % is set by controls: 0 for no effect and ±100 for the full control effect; nearly all actives have a fitted effect of over 60% in size
# Target sequence (P51450 whole entry, looked up, the tested form may be a part): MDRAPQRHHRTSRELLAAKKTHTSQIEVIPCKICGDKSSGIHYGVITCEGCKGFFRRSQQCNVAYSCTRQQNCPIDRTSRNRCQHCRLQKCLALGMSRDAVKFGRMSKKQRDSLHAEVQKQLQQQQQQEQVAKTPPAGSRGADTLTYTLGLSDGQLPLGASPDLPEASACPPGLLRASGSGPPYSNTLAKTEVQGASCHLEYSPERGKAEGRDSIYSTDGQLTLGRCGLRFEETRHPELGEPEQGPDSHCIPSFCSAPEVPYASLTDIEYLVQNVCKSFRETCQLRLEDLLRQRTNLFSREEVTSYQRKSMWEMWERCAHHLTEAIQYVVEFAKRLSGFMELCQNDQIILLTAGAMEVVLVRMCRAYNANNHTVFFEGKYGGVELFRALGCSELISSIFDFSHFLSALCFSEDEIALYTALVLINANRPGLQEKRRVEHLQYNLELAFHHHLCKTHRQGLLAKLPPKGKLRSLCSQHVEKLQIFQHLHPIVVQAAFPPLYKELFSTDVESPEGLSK
#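 Schneider cells (Drosophila), stable Gal4 DBD–ROR gamma + UAS-luc; 1 hr cmpd preincubation; Cu2+ induction 700 uM final; 20 hr ambient; luminescence.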
# ATXN viability: reduces viability in counter-screen for ATXN expression inhibitors; Potency, µM (top dose mostly 56.7 µM), usual class: cytotoxic; 0.49% of 400,000 active; AID 651635; S2 cells (HEK-293 line with an ATXN2-luciferase reporter) viability, CellTiter-Fluor protease fluorescence, 24 h; note: nearly all actives have a fitted effect of over 40% in size
# ATXN2 expr inh: reduces ATXN2 reporter expression in HEK-293 cells | HEK-293 ATXN2-luciferase reporter, luminescence, 24 h | 0.72% of 360,000 active | Potency, µM (series often up to 57 µM), without a hit: at the highest dose activity change, negative = inhibition, usual class: inhibitors; note: % is set by controls: 0 for no effect and ±100 for the full control effect; nearly all actives have a fitted effect of over 55% in size
#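 ATXN2-luciferase reporter cells (luciferase flanked by upstream and downstream ATXN2 gene portions) were treated 24 h at 37 °C with compounds at up to 57 uM. SteadyGlo luminescence gave expression; GF-AFC fluorescence gave viability.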
# VP16 counter: Gal4-VP16 reporter inhibition counter-screen. 3.5% of 310,000 active. Potency, µM (doses to about 53.6 µM), for inactives: at the highest dose activity, negative = inhibition, usual class: inhibitors. Drosophila S2 Gal4-VP16 UAS-luciferase, luminescence, 20 h;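 note: Gal4-VP16 expression switched on by copper sulfate through the metallothionein promoter; % is set by controls: 0 for no effect and ±100 for the full control effect; nearly all actives have a fitted effect of over 50% in size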
# TGFb inhibitor: TGF-b pathway inhibition | HepG2 CAGA-GFP TGF-b/SMAD3 reporter, GFP fluorescence, 18 h; TGF-beta stimulated, 500 pg/mL final | 1.2% of 410,000 active | Potency, µM (top dose mostly 46.1 µM), for inactives: top-dose activity, negative = inhibition, usual class: inhibitors | AID 588855; note: % is set by controls: 0 for no effect and ±100 for the full control effect; nearly all actives have a fitted effect of over 65% in size
#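 Cell-based qHTS in HEPG2 carrying a CAGA-GFP Smad reporter; compounds added before 500 pg/mL final TGF-beta, 18 h incubation at 37 degrees C, GFP fluorescence quantified per cell by imaging cytometry.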
# Numbers without * were called inactive; i = inactive; ? = inconclusive; · = not tested or not shown; [ ] = remark or other dose. Calls come from the whole dose curve; as a rule, active = well fitted curve in the direction sought with a large enough effect; inconclusive = small, poorly fitted or top-dose-only effect, or another doubt; inactive = no such curve, though single readings can be large; an effect the other way counts as inactive or inconclusive. Potency is the fitted concentration of half-maximal effect.
SMILES,HepG2 viability,RORg inh,ATXN viability,ATXN2 expr inh,VP16 counter,TGFb inhibitor
COc1ccc(C2c3c(-c4c(C)cc(C)cc4O)n[nH]c3C(=O)N2Cc2ccco2)cc1 (configuration not stated),-105%,·,18µM*,?,·,?
CC(C)c1ccc(/C=C/C(=O)NC2CCCCC2)cc1,-5%,?,i,10%,-15%,-7%
COc1cccc(CNc2nc(NCC3CC3)nc3ccsc23)c1OC,-47%,·,16µM*,0%,·,?
O=C(c1ccccn1)c1conc1C(=O)c1ccc(Br)cc1,-16%,13µM*,i,5%,?,3%
CCc1ccc(CNC(=O)C2CCCN(S(=O)(=O)c3ccc4c(ccn4C)c3)C2)cc1 (configuration not stated),-30%,·,?,-30%,·,?
Nc1c(C(=O)NCc2ccco2)c2nc3ccccc3nc2n1CCc1ccc(F)cc1,-103%,-19%,·,-34%,?,16µM*
COc1ccc(NC(=S)NC(=O)c2ccccc2Cl)cc1,-9%,6.3µM*,i,·,?,14%
O=C1c2ccccc2-c2nc3ccccc3nc21,2%,-6%,i,27%,-5%,-8%
N#Cc1c(-c2ccccc2Cl)cc(-c2ccccc2)[nH]c1=S,·,-5%,·,·,3%[10 µM],·
Cc1ccc(S(=O)(=O)NCCSc2ncccn2)cc1,0%,-18%,i,12%,2%,-25%
CCOc1ccc(OCC)c(NC(=O)C2CCN(S(=O)(=O)c3cn(C)cn3)CC2)c1,-2%,·,·,·,·,?
COc1ccc(C(=O)NC(=S)Nc2ccc(CN3CCOCC3)cc2)cc1Cl,-61%,13µM*,?,·,?,-24%
COc1cc(NC(=O)COc2ccccc2[N+](=O)[O-])ccc1NC(=O)c1cccs1,-50%,16%,13µM*,?,-4%,?
Cc1nc2c(nc1C)C(=O)c1ccccc1C2=O,3.5µM*,·,?,?,·,2.2µM*
Cc1ccc(-c2nc3sccn3c2Nc2ccccc2C)cc1,-24%,·,?,5%,·,?
O=C1C=CC(O)(c2cc(=O)c3c(O)cc(O)cc3o2)C=C1,16µM*,3.2µM*,13µM*,7.9µM*,2.8µM*,4µM*
CCn1cc(-c2cc(C(=O)O)c3ccccc3n2)cn1,-60%,5.6µM*,i,?,?,1%
Cc1ncc(CO)c2c1Oc1nc(-c3ccccc3)nc(SCC(=O)Nc3cccc(O)c3)c1C2,-39%,0%,?,·,?,13µM*
COc1cc(=O)n2c(c1C(=O)NCc1ccco1)CCN(C(=O)c1ccccc1-c1ncc[nH]1)CC2,·,·,i,·,·,·
COc1ccc(-c2cn3cccc(C)c3n2)cc1F,-23%,-5%,i,19%[11.3 µM],-14%,0%
Cc1cccc(NC(=O)CN(C)S(=O)(=O)c2ccc3c(c2)CCC(=O)N3)c1C,2%,·,i,-10%,·,-20%
N#CC1=C(S)N(c2ccccc2)C(c2ccc(-c3cc(Cl)ccc3Cl)o2)NC1=O (configuration not stated),-3%,13µM*,i,1%,?,-2%
